The values below come from ChEMBL document CHEMBL4513216, “Probing the Open Global Health Chemical Diversity Library for Multistage-Active Starting Points for Next-Generation Antimalarials” (ACS Infect Dis, 2020).

The campaign covered roughly 69,000 compounds. About 8,600 (12%) showed an effect of 50% or more. The list comes from a sample in which strong results are over-represented; it also holds similar structures and randomly drawn compounds.

The test system of the assay is Plasmodium berghei. Put plainly: Screen against P. berghei liver stage (PbLuc), transformed with Luciferase, at 10uM. It counts as functional, HepG2. As to conditions: tested at 10 uM.
Consider `Cn1cc(CN(Cc2ccccc2)Cc2ccccn2)cn1`, for which the INHIBITION came out at 1.62%.
Take `COCCn1cc(NC(=O)NC(C)c2ccc(Cl)s2)cn1` (stereo not given): the INHIBITION is -6.04%.
Next, `Cc1ccc(S(=O)(=O)NC[C@H]2OC[C@@H](NCc3ccncc3)[C@@H]2O)cc1`: 53.2%.
Take `CC(C)NC(=O)CNC(=O)N1CCc2c([nH]c3ccc(Cl)cc23)C1`: the INHIBITION is -22.9%.
`CCN(Cc1nc(COC)no1)C(=O)CCn1c(C)cc2ccccc21`: the INHIBITION worked out at 36.7%.
For `c1cc(CNCc2ccc(-n3cncn3)nc2)cc(OC2CCCC2)c1` the value was 75.4%; for `COCCN(Cc1cnn(C)c1)C(=O)C1CCC(=O)N(C2CCCC2)C1` (stereo not given), 20.3%.
For `Cc1nc(C2CCCN2CC(=O)NCCOc2ccccc2)no1` (stereo not given) the value was 50.4%.
On to `CC(C)CC(=O)N(C)Cc1nc(C(F)(F)F)cs1`, for which the INHIBITION is given as 62.9%.
For `Cc1cc(NCc2csc(C)n2)no1` the value was 29.4%.
Consider `CCCSCC(=O)N1C[C@@H]2CC[C@H]1CN(c1ncccn1)C2`, for which the INHIBITION was -4.37%.
For `Cc1ncsc1CN1CCn2c(COc3cccnc3)cnc2C1C` (stereo not given) the value was 58.7%; for `Cc1ccc(S(=O)(=O)N2CCN(CCCO)CC2)s1`, 30.1%; for `COCC(=O)N1C[C@@H](OCc2cccnc2)[C@H]2OCCC[C@@H]21`, 26.5%.
Consider `CCc1cnc(N)nc1NCc1ccc(OC)cc1OC`, for which the INHIBITION is listed as 73.8%.
For `COCCO[C@@H]1CCN(c2cc(OC)ncn2)[C@H]1Cc1cnn(C)c1` the value was 14.6%; for `CSCC(C)(O)CNS(=O)(=O)c1cccc(Cl)c1` (stereo not given), -33.5%.
For `CC(=O)Cc1c(C)nn(-c2cncc(C(N)=O)c2)c1C` the value was -27.5%; for `NCC(c1ccccc1)N1CCc2sccc2C1` (stereo not given), -41.8%; for `CC(NC(=O)NCc1cccnc1N(C)C)c1ccc(F)cc1` (stereo not given), -12.1%.
As to `CCN(CC)c1ccc(C(=O)N2C[C@H]3CC[C@@H](C2)N(CCOC)C3)cc1`, the INHIBITION was found to be 25.4%.
As to `CN(C)S(=O)(=O)NC(=O)CC(c1ccccc1)C(F)(F)F` (stereo not given), the INHIBITION stood at 62.8%.
In the case of `O=C(c1c[nH]c(=O)c(Cl)c1)N1C[C@H]2CC[C@@H](C1)N(Cc1ccccc1)C2`, the INHIBITION turned out to be -23.2%.
Regarding `Cc1ccc(-c2nc(CN3CCCC3Cn3cncn3)cs2)o1` (stereo not given), the INHIBITION was -15.5%.
Next, `O=C(O)C1(n2ccc(-c3ccco3)n2)CCN(Cc2ccsc2)CC1`: -14.3%; `CC(C)CC(=O)N1C[C@@H]2CCN(c3cnccn3)C[C@@H]2C1`: 3.81%.
For the molecule `CN(C)C1(C(=O)NC2CCC(Oc3ccccc3C#N)CC2)CCC1` (stereo not given), the INHIBITION was 67.4%.
For `O=C(c1ccc(-n2cnnn2)cc1)N1CCCC(n2ccnc2)C1` (stereo not given) the value was 26.4%.
Take `O=C(c1cccs1)N1CCC[C@]2(C[C@@H](OCc3ccncc3)CO2)C1`: the INHIBITION is reported as -41%.
For `CC(C)(C)c1n[nH]c(C2CN(C(=O)c3cc(C4CC4)[nH]n3)CCO2)n1` (stereo not given) the value was -21.2%; for `CN(C)C(=O)C1OC2(CCN(C(=O)c3ccco3)CC2)c2ccccc21` (stereo not given), 12.7%.
Regarding `CCc1nc(CN2CCOC(Cn3nc(C)cc3C)C2)no1` (stereo not given), the INHIBITION is reported as -0.219%.
Next, `O=C(CCn1cccn1)NCCOc1ccc2c(c1)OCO2`: -13.9%; `CC(C)CN1CCO[C@H]2CCN(c3cnccn3)CC[C@@H]21`: 16.6%; `CCN(C(C)=O)C1CCN(c2nccc(CCC(F)(F)F)n2)C1` (stereo not given): 48.5%.
Next, `COc1cc(NCCCSc2nnc(C)s2)ncn1`: 42.1%.
For `CC(C)CN(Cc1ccccn1)Cc1ccccc1C(=O)O` the value was 38.6%.
`COCCN1Cc2nccn2CC(COCc2csc(C)n2)C1` (stereo not given): the INHIBITION is given as 29.5%.
For `N#Cc1ccc(OCCNCCn2cccn2)cc1` the value was 27.6%; for `Cc1ccc(S(=O)(=O)N2CCC(S(=O)(=O)c3nncn3C)CC2)cc1C`, -0.554%; for `CCC(C(=O)N(C)CCC1=CCN(C)CC1)c1ccccc1` (stereo not given), 24%.
For `COc1ccc(C(NCc2ccc(C#N)cc2)C2CC2)cc1` (stereo not given), the INHIBITION is listed as -22.3%.
Next, `CCN1CCOCC2(CCCN(C(=O)c3conc3C)C2)C1` (stereo not given): 12.4%; `N#Cc1ncn(CCS(=O)(=O)c2ccc(Cl)cc2)n1`: 54.3%; `CSC(C)C(=O)N1CCCN(c2ncccc2C#N)CC1` (stereo not given): 1.78%.
Next, `COC1CCCN(C(=O)NCC(C)(C)SC)C1` (stereo not given): 32%; `CCS(=O)(=O)N1CCCC2(COCCN(c3nnc(C)o3)C2)C1` (stereo not given): 29.8%; `Cc1ccc2[nH]c(C3CCN(C)CC3)nc2c1`: -17.9%.
Regarding `Oc1cc(-c2cccs2)nc(C2CCCN(CC3=CCCOC3)C2)n1` (stereo not given), the INHIBITION is 23.9%.
As for `CC(C)COC(=O)N1CCCN(C(=O)c2ccnc(N(C)C)c2)CC1`, the INHIBITION came out at 33.4%.
